Where “and” joins values, the source holds several entries; their conditions need not be identical. Identical values can stand only once. Inconclusive results are not listed. Calls of active or inactive are those of the source. Unless noted, the call rests on the fitted dose curve; in most records, active means well fitted curve in the direction sought with a large enough effect; inconclusive means small, poorly fitted or top-dose-only effect, or another doubt; inactive means no such curve, though single readings can be large; an effect the other way counts as inactive or inconclusive.
How the values were obtained:
[1] = Cell Viability - N2a (AID 540); conditions: N2a mouse neuroblastoma cell viability; activity change, negative = cytotoxicity: at 92.2 µM (top of the series);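 further: plate controls were DMSO alone for no effect and tamoxifen control for full effect; nearly all actives have a fitted effect of over 45% in size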
Method in brief: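 Mouse neuroblastoma N2a cells, 1500/well, exposed to compounds 40 h at 37 °C in complete medium. Viability measured as cellular ATP by CellTiter-Glo luminescence; AC50 from Hill fits of concentration-response.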

[2] = Cellular Toxicity (caspase-3) Jurkat (AID 655); conditions: Jurkat caspase-3 activation, luminescence; caspase-3 activation: at 92.2 µM (top of the series), DMSO = 0%, tamoxifen = 100%;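 further: cells exposed to compound for 16 h at 37 °C before reading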
Method in brief: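 5000 Jurkat cells/well; compound 16 hr, 37 °C; Caspase-Glo 3/7 added, 20 min RT; luminescence read. Norm: DMSO = 0%, tamoxifen 100 uM = 100%. AC50, Hill model.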

[3] = Cellular Toxicity (caspase-3) BJ (AID 658);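 further: 0% = DMSO basal and 100% = 10 µM staurosporine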
Method in brief: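 Luminescent aminoluciferin-substrate cleavage reports caspase 3/7 activity in normal human BJ fibroblasts after 16 hr compound exposure at 37 °C. Normalized to DMSO (basal) and 10 uM staurosporine (100%); AC50 from Hill fit of concentration-response.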

[4] = Cellular Toxicity (caspase-3) MRC-5 (AID 659);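 further: cells exposed to compound for 16 h at 37 °C; 0% = DMSO basal and 100% = 10 µM staurosporine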
Method in brief: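 Luminescence from caspase-cleaved aminoluciferin substrate (Caspase-Glo 3/7, 1 hr RT) reports caspase 3/7 activity in MRC-5 lung fibroblasts after 16 hr compound exposure. Normalized to DMSO basal and 10 uM staurosporine as 100%; AC50 from Hill fits.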

[5] = MultiTox-Fluor Cytotoxicity Assay - LYMP1-003 - Live Cells (AID 962);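 further: 0% = DMSO only and full loss = 92 µM tetraoctylammonium bromide; cytotoxic hits lower the live-cell protease signal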
Method in brief: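 LYMP1-003 lymphoblastoid cells, 2500/well in complete medium, treated 16 h at 37 C; live-cell protease cleavage of GF-AFC read by fluorescence (Ex/Em 405/510) after 60 min reagent; AC50 from Hill fits of concentration-response.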

[6] = Cell Viability - LYMP1-003 - Assay at 24 hr (AID 963);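 further: plate controls were DMSO only for no effect and tetraoctylammonium bromide positive control for full effect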
Method in brief: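 Human lymphoblastoid LYMP1-003 cells, 2500/well, treated 24 h at 37 C in complete medium. Viability read as intracellular ATP by CellTiter-Glo luminescence after 30 min at room temperature; AC50 from Hill-equation fits of qHTS concentration-response.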

[7] = Cell Viability - LYMP1-003 - Assay at 40 hr (AID 964); further: on the % scale 0 is the no-effect control and ±100 the full control effect; nearly all actives have a fitted effect of over 60% in size
Method in brief: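 LYMP1-003 human lymphoblastoid cells, 2500/well, preincubated 5 h at 37 C, then treated with compound for 40 h at 37 C. Intracellular ATP read by CellTiter-Glo luminescence after 30 min at room temperature; AC50 from Hill-equation fits.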

[8] = Cell Viability - LYMP2-010 (AID 981); further: on the % scale 0 is the no-effect control and ±100 the full control effect; nearly all actives have a fitted effect of over 55% in size
Method in brief: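 Human lymphoblastoid LYMP2-010 cells (2500/well) treated 24 h at 37 C in complete medium; viability read as intracellular ATP by CellTiter-Glo luminescence. AC50 from Hill fits of concentration-response data; tetraoctylammonium bromide positive control.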

[9] = Cell Viability - LYMP2-014 (AID 983);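 further: plate controls were DMSO only for no effect and 92 µM tetraoctylammonium bromide for full effect; nearly all actives have a fitted effect of over 50% in size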
Method in brief: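 LYMP2-014 human lymphoblastoid cells, 2500/well, treated 24 h at 37 C in complete medium; viability by CellTiter-Glo ATP luminescence after 30 min at room temperature. AC50 from Hill fits of qHTS concentration-response; tetraoctylammonium bromide positive control.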

[10] = Cell Viability - LYMP2-018 (AID 985);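 further: plate controls were DMSO only for no effect and tetraoctylammonium bromide at 92 µM for full effect; nearly all actives have a fitted effect of over 50% in size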
Method in brief: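 Human lymphoblastoid LYMP2-018 cells, 2500/well, settled 5 hr at 37 C then exposed to compound 24 hr at 37 C; intracellular ATP measured by CellTiter-Glo luminescence. AC50 from Hill-equation concentration-response fits.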

[11] = biological target: Peroxisome proliferator-activated receptor delta (Homo sapiens) (UniProt Q03181); experiment: qHTS assay for small molecule agonists of peroxisome proliferator-activated receptor delta signaling (AID 588534; calls by dose curve;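 further: 0% = DMSO basal wells and 100% = positive control agonist at 10 µM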)
Method in brief: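 Cells carrying a PPAR-delta beta-lactamase reporter were treated with compounds for 18 h at 37 °C in agonist mode. CCF4 fluorescence was read after 2 h; EC50 and efficacy from Hill fits.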

[12] = qHTS assay for small molecule activators of the p53 signaling pathway (AID 651743; active means well fitted activation curve with a large enough effect in the signal ratio, not every such curve was filed as active; the % refers to the signal ratio; further: % of control where 0% means no effect); conditions: HCT-116 p53RE-bla, beta-lactamase FRET ratio, 16 h; activation: stronger effect = higher value
Method in brief: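 Cell-based beta-lactamase reporter (p53 response elements, HCT-116 background). After a 5-hour preincubation, cells received compound for 16 hours at 37 C; substrate development ran 2 hours at room temperature.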

[13] = qHTS assay for small molecule agonists of the antioxidant response element (ARE) signaling pathway measured by Nrf2-dependant transcriptional activity (AID 720636; active means well fitted curve in the direction sought with a large enough effect in the repeat runs; an effect the other way counts as inactive or inconclusive; further: % of control where 0% means no effect)
Method in brief: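 Quantitative HTS format in HepG2 cells stably expressing an ARE-luciferase reporter; 16 hr compound treatment at 37 C, luciferase signal detected with ONE-Glo.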

[14] = qHTS assay for small molecule activators of the human pregnane X receptor (PXR) signaling pathway (AID 720659; call rule not given here; further: 0% is about no effect)
[15] = MultiTox-Fluor Cytotoxicity Assay - LYMP1-001 - Dead Cells (AID 946)
Method in brief: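 Cytotoxicity as increased dead-cell protease fluorescence (bis-AAF-R110, 485/520 nm), read 60 min after MultiTox-Fluor reagent. Human lymphoblastoid line exposed 16 h; Hill-fitted AC50, with DMSO as 0% and 15 uM tetraoctylammonium bromide as 100%.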

[16] = Cell Viability - LYMP2-004 (AID 966);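 further: plate controls were DMSO only for no effect and tetraoctylammonium bromide control for full effect; nearly all actives have a fitted effect of over 65% in size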
Method in brief: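 Lymphoblastoid LYMP2-004 cells, 2500 per well, were preincubated for 5 hr and then treated with compound for 24 h at 37 C in complete medium. Viability was read as cellular ATP by CellTiter-Glo luminescence, and AC50 values were taken from Hill fits to concentration-response data.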

[17] = Cell Viability - LYMP2-011 (AID 969);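 further: 0% = DMSO only and full inhibition = 92 µM tetraoctylammonium bromide; nearly all actives have a fitted effect of over 60% in size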
Method in brief: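 2500 cells/well in complete medium, compound-treated 24 h at 37 C. Viability read as intracellular ATP by CellTiter-Glo luminescence after 30 min at room temperature. AC50 from Hill fits of qHTS concentration-response data.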

[18] = Cell Viability - LYMP2-021 (AID 974);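 further: compound exposure lasts 24 hours at 37 °C; on the % scale 0 is the no-effect control and ±100 the full control effect; nearly all actives have a fitted effect of over 55% in size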
Method in brief: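 Human lymphoblastoid LYMP2-021 cells, 2500/well in complete medium, treated 24 hours at 37 C. Intracellular ATP by CellTiter-Glo luminescence (30 min, RT); AC50 from Hill fits of concentration-response.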

[19] = Cell Viability - LYMP2-016 (AID 984); further: on the % scale 0 is the no-effect control and ±100 the full control effect; nearly all actives have a fitted effect of over 55% in size
Method in brief: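 Cells were seeded at 2500 per well and rested 5 hr before a 24 hr compound exposure at 37 C. Viability was then gauged as cellular ATP by luciferase luminescence, with AC50 values fitted to the Hill equation.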

[20] = Cell Viability - LYMP2-024 (AID 988);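 further: plate controls were DMSO only for no effect and 92 µM tetraoctylammonium bromide for full effect; nearly all actives have a fitted effect of over 60% in size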
Method in brief: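 Human lymphoblastoid LYMP2-024 cells (2500/well) rested 5 hr, then treated with compound for 24 hr at 37 C in complete medium. Viability was measured as intracellular ATP by CellTiter-Glo luminescence. AC50 values came from Hill-equation fits.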

Peroxisome proliferator-activated receptor delta (Homo sapiens), sequence (Q03181 whole entry, looked up): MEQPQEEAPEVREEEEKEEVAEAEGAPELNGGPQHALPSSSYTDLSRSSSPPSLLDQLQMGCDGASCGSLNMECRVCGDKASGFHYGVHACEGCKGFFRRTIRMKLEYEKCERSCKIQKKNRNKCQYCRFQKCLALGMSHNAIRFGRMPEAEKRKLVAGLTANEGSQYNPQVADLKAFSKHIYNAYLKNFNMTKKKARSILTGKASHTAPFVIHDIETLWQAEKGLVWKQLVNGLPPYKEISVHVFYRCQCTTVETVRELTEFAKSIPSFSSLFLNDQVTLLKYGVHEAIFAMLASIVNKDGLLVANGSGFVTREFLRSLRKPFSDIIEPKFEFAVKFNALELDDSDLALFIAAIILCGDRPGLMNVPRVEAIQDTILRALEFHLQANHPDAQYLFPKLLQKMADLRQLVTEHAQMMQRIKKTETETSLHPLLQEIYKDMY

O=C(O)CBr
inactive: Potency [1] | caspase-3 activation [2] 2.79% | outcome [3] | outcome [4] | outcome [5] | outcome [6] | Potency [7] | Potency [8] | Potency [9] | Potency [10] | outcome [11] | activation [12] -0.316% | Potency [13] | outcome [14]

Nc1ccc2ccccc2c1
inactive: Potency [1] | caspase-3 activation [2] 1.77% | outcome [3] | outcome [4] | outcome [15] | outcome [5] | outcome [6] | Potency [7] | Potency [16] | Potency [17] | Potency [18] | Potency [8] | Potency [19] | Potency [10] | Potency [20] | activation [12] 0.265% | Potency [13] | outcome [14]

Cl/C=C/CCl
inactive: Potency [1] | caspase-3 activation [2] 1.51% | outcome [3] | outcome [4] | outcome [15] | outcome [6] | Potency [7] | Potency [16] | Potency [17] | Potency [18] | Potency [8] | Potency [9] | Potency [19] | Potency [10] | Potency [20] | outcome [11] | activation [12] -2.05% | Potency [13] | outcome [14]

CN(C)C(=O)Nc1cccc(C(F)(F)F)c1
inactive: Potency [1] | caspase-3 activation [2] 2.52% | outcome [3] | outcome [4] | outcome [15] | outcome [5] | outcome [6] | Potency [7] | Potency [16] | Potency [17] | Potency [8] | Potency [9] | Potency [20] | outcome [11] | activation [12] 0.966% and 0.726% | Potency [13] | outcome [14]

Oc1ccc(Cl)c(Cl)c1
inactive: caspase-3 activation [2] -1.55% | outcome [3] | outcome [4] | outcome [5] | outcome [6] | Potency [7] | Potency [17] | Potency [18] | Potency [8] | Potency [9] | Potency [19] | Potency [10] | Potency [20] | outcome [11] | activation [12] 2.18% | Potency [13] | outcome [14]

CC(C)CC(C)N (stereo unspecified)
inactive: Potency [1] | caspase-3 activation [2] 1.95% | outcome [3] | outcome [4] | outcome [15] | outcome [5] | outcome [6] | Potency [7] | Potency [16] | Potency [18] | Potency [8] | Potency [19] | Potency [10] | Potency [20] | outcome [11] | activation [12] -1.88% | Potency [13] | outcome [14]

CCOP(=S)(OCC)SCCSCC
inactive: Potency [1] | caspase-3 activation [2] -2.31% | outcome [4] | outcome [15] | outcome [5] | outcome [6] | Potency [7] | Potency [17] | Potency [18] | Potency [9] | Potency [19] | Potency [10] | outcome [11] | activation [12] -1.38% and -6.24% | Potency [13]

BrCC(Br)C1CCC(Br)C(Br)C1 (stereo unspecified)
inactive: Potency [1] | caspase-3 activation [2] 3.33% | outcome [3] | outcome [4] | outcome [15] | outcome [5] | outcome [6] | Potency [7] | Potency [17] | Potency [18] | Potency [8] | Potency [9] | Potency [19] | Potency [10] | Potency [20] | activation [12] -5.49% | Potency [13]

Oc1c(Cl)cccc1Cl
inactive: Potency [1] | outcome [3] | outcome [4] | outcome [15] | outcome [5] | Potency [7] | Potency [16] | Potency [17] | Potency [18] | Potency [8] | Potency [9] | Potency [10] | Potency [20] | outcome [11] | Potency [13] | outcome [14]

C=CCBr
inactive: Potency [1] | caspase-3 activation [2] -0.133% | outcome [3] | outcome [15] | outcome [5] | outcome [6] | Potency [7] | Potency [16] | Potency [17] | Potency [18] | Potency [19] | Potency [10] | Potency [20] | activation [12] -2.4% | Potency [13] | outcome [14]

Clc1cccc(Cl)c1
inactive: Potency [1] | caspase-3 activation [2] -0.0419% | outcome [3] | outcome [4] | outcome [15] | outcome [5] | outcome [6] | Potency [16] | Potency [17] | Potency [18] | Potency [8] | Potency [9] | Potency [19] | Potency [10] | Potency [20] | outcome [11] | Potency [13] | outcome [14]

COc1c(C(C)(C)C)cc([N+](=O)[O-])c(C)c1[N+](=O)[O-]
inactive: Potency [1] | caspase-3 activation [2] -1.52% | outcome [3] | outcome [4] | outcome [5] | outcome [6] | Potency [7] | Potency [16] | Potency [17] | Potency [18] | Potency [8] | Potency [9] | Potency [19] | Potency [10] | Potency [20] | outcome [11] | activation [12] -1.58% | Potency [13] | outcome [14]

ClCC(Br)CBr (stereo unspecified)
inactive: Potency [1] | caspase-3 activation [2] 0.662% | outcome [3] | outcome [15] | outcome [5] | outcome [6] | Potency [7] | Potency [17] | Potency [18] | Potency [8] | Potency [19] | Potency [20] | activation [12] -3.3% | Potency [13] | outcome [14]

S=c1[nH]c2ccccc2[nH]1
inactive: Potency [1] | caspase-3 activation [2] -0.402% | outcome [3] | outcome [4] | outcome [15] | outcome [5] | outcome [6] | Potency [16] | Potency [17] | Potency [18] | Potency [8] | Potency [9] | Potency [19] | Potency [10] | Potency [20] | activation [12] -4.45% | Potency [13] | outcome [14]

Clc1ccccc1
inactive: Potency [1] | caspase-3 activation [2] 1.44% | outcome [3] | outcome [4] | outcome [15] | outcome [5] | outcome [6] | Potency [7] | Potency [16] | Potency [17] | Potency [18] | Potency [8] | Potency [9] | Potency [19] | Potency [10] | Potency [20] | outcome [11] | outcome [14]

CC12CC1(C)C(=O)N(c1cc(Cl)cc(Cl)c1)C2=O (stereo unspecified)
inactive: caspase-3 activation [2] -1.16% | outcome [3] | outcome [4] | outcome [15] | outcome [5] | outcome [6] | Potency [7] | Potency [16] | Potency [17] | Potency [18] | Potency [9] | Potency [19] | Potency [10] | outcome [11] | activation [12] 3.14% | Potency [13]

Source: PubChem BioAssay (NCATS)
